# Assay outcomes deposited in PubChem BioAssay by National Center for Advancing Translational Sciences (NCATS).
# FMDV antiviral – High Throughput Screening for Foot and Mouth Disease Virus Antivirals; actives 1.2% (n = 410,000); FMDV antiviral cell-based qHTS; Potency, µM (highest dose often 57.9 µM), for the others: at the top dose activity change, negative = inhibition, usual class: inhibitors; AID 1159524, 2015; calls by dose curve; tested in HEK293T cells; further: read-out not given here; nearly all actives have a fitted effect of over 45% in size
# Lassa entry inh – qHTS for Inhibitors of binding or entry into cells for Lassa Virus | AID 540256, 2011 | Lassa virus pseudotype entry inhibition, cell reporter | actives 1.2% (n = 300,000) | Potency, µM (top dose mostly 37.9 µM), inactives show top-dose activity change, negative = inhibition, usual class: inhibitors; calls by dose curve; tested in HEK293 cells; further: nearly all actives have a fitted effect of over 50% in size
# MARV entry inh – qHTS for inhibitors of binding or entry into cells for Marburg Virus; Potency, µM (top dose mostly 37.8 µM), inactives show top-dose activity change, negative = inhibition, usual class: inhibitors; Marburg virus pseudotyped entry inhibition, cell reporter; actives 1.8% (n = 300,000); AID 540276, 2011; calls by dose curve; tested in HEK293 cells
# VACV Venus inh – qHTS for Stage-Specific Inhibitors of Vaccinia Orthopoxvirus: Venus Reporter Primary qHTS. actives 0.46% (n = 330,000). Potency, µM (highest dose often 36.5 µM), for the others: at the top dose activity change, negative = inhibition, actives largely listed as inhibitors. Vaccinia virus Venus reporter expression, fluorescence; calls by dose curve; tested in A549 cells; further: nearly all actives have a fitted effect of over 30% in size
# VACV mCherry inh – qHTS for Stage-Specific Inhibitors of Vaccinia Orthopoxvirus: mCherry Reporter Primary qHTS | Vaccinia virus mCherry reporter infection, fluorescence | Potency, µM (top dose mostly 36.5 µM), for the others: at the highest dose activity change, negative = inhibition, most hits filed as inhibitors | actives 0.63% (n = 310,000); calls by dose curve; tested in A549 cells; further: nearly all actives have a fitted effect of over 35% in size
# Starred values were filed as active, the others as inactive; i = inactive; ? = inconclusive; nt = not tested or not shown; ! = a repeat was not active; [ ] = another dose, or the depositor's remark. Only some compounds are listed: those with a hit (about 3.2% of all), similar ones and a draw of the others. On the % scale 0 is the no-effect control and ±100 the full control effect; potency means the concentration at half of the fitted maximal effect.
SMILES,FMDV antiviral,Lassa entry inh,MARV entry inh,VACV Venus inh,VACV mCherry inh
Cc1cc(C)c(-c2c(N)cc(Br)cc2Br)c(N)c1,?,-28%[46.1 µM],?,-12%,13µM*
CN(C)C1CCN(Cc2cc(COCc3ccccc3)c3cccnc3c2O)C1 (configuration not stated),-21%,nt,nt,nt,nt
CSc1cccc(NC(=S)N(CCCN2CCCC2)Cc2cccn2Cc2ccc(Cl)cc2)c1,40µM*,2.8µM*,6.3µM*,?,?
CC(=O)Oc1c(-c2ccccc2)oc2c(CC=C(C)C)c3c(c(OC(C)=O)c2c1=O)C=CC(C)(C)O3,-6%,nt,nt,16%,-2%
Cc1cc(C(=O)NCc2nc(-c3cccc(NC(=O)c4ccccc4)c3)oc2C)nc(C)n1,?,nt,nt,-5%,-12%
CC(=O)Nc1ccc(-n2c(=O)c3ccccc3c3ccccc3c2=O)cc1,28µM*,?,-9%,-15%,-8%
CCc1cc(C(=O)NC2CCCc3c2cnn3-c2cccc(C)c2C)n(C)n1 (configuration not stated),28µM*,?,?,-13%,-27%
CC1CC(C)CN(c2oc(-c3ccc(OCc4ccccc4Cl)cc3)nc2C#N)C1 (configuration not stated),nt,nt,nt,-10%,26%
O=C(Cc1ccc(Cl)cc1)NO,nt,nt,nt,-11%,-23%
O=C1CC(c2ccccc2)Cc2nc(N3CCc4ccccc4C3)ncc21 (configuration not stated),-6%,15µM*,15%,nt,nt
COC(=O)C(C(C)=O)C(NC(=O)NCc1ccccc1)c1ccccc1 (configuration not stated),nt,nt,25%[14.2 µM],nt,nt
COC(=O)[C@@H]1CCCN1C(=O)c1c(OC)cc(=O)n2c1CCN(Cc1ccc3c(c1)CCO3)CC2,-5%,nt,nt,2%,-8%
Cc1cc(N2CCCCC2)nc(NCc2ccccc2)n1,32µM*,?,3.2µM*,?,?
COc1ccc(S(=O)(=O)N(CC(=O)NCCc2ccccc2)c2ccc(Cl)cc2)cc1,-3%,1%[46.1 µM],1%[46.1 µM],-9%,-5%
CCc1c(C2(O)CCCCC2)[nH]c2ccc(C(F)(F)F)cc12,40µM*,nt,nt,?,-28%
CCOC(=O)Cn1cc(/C=C/[N+](=O)[O-])c2ccccc21,28µM*,nt,nt,nt,nt
CCN(CC)CCCNC(=O)c1ccc2c(c1)N(Cc1c(F)cccc1Cl)C(=O)c1ccccc1S2,-15%,?,6.3µM*,?,-5%
CSc1nnc(C)c(=O)n1COC(=O)c1ccc(S(=O)(=O)N(C)C)cc1,-21%,-1%,0%,-2%,-4%
CCOC(=O)c1[nH]nc(-c2cc(CC)c(O)cc2O)c1-c1cscn1,8.9µM*,?,?,nt,nt
CN(Cc1cccc(-c2ccncc2)c1)C(=O)Oc1ccccc1Cl,20µM*,nt,nt,-12%,i
Cc1cccc2[nH]cc(/C=C3/C=Nc4ccccc43)c12,nt,nt,nt,26%,-16%
COc1ccc(C(=O)c2ccc(Cl)c([N+](=O)[O-])c2)cc1,?,?,5.8µM*,-28%,-4%
COCCNc1c(-c2cc3ccc(C)c(C)c3[nH]c2=O)nc2ccccn12,16%,5µM*,?,-13%,?
CC(=O)OC1CC(OC2C(O)CC(OC3C(O)CC(OC4CCC5(C)C(CCC6C5CC(O)C5(C)C(C7=CC(=O)OC7)CCC65O)C4)OC3C)OC2C)OC(C)C1OC1OC(CO)C(O)C(O)C1O (configuration not stated),?,nt,nt,0.89µM*,2.5µM*
COc1ccc(-c2nc3ccccn3c2Nc2ccccc2C)cc1,nt,nt,nt,-13%,-14%
SMILES,FMDV antiviral,Lassa entry inh,MARV entry inh,VACV Venus inh,VACV mCherry inh
C/C(=N\NC(=O)c1ccncc1)c1cccs1,77%,nt,nt,nt,nt
CCN(CC(=O)Nc1ccc(OC)c(OC)c1)S(=O)(=O)c1ccc(C)cc1,13µM*,-2%,0%,-12%,nt
C=C[C@]1(C)C=C2C(=O)[C@@]3(O)OC(=O)[C@@]4(CCCC(C)(C)[C@H]34)[C@@]2(O)CC1,2.8µM*,nt,nt,10µM*,8.9µM*
O=C(O)CCC(=O)N1CCN(S(=O)(=O)c2ccc3ccccc3c2)CC1,9%,nt,-6%[46.1 µM],-10%,4%
CCOC(=O)c1sc(NC(=S)NC(=O)c2ccccc2)c(C(=O)OCC)c1C,-17%,-6%,-19%,-3%,-14%
O=C1/C(=C/c2ccccc2)CN(C(=O)CCN2CCOCC2)C/C1=C\c1ccccc1,8.9µM*,1.4µM*,?,?,?
Cc1[nH]n(-c2ccccc2)c(=O)c1C(C[N+](=O)[O-])c1ccc(Cl)cc1 (configuration not stated),?,-17%,-11%,-3%,i
O=C(CCN1CCN(Cc2ccccc2)CC1)NNC(=O)Nc1cccc(Cl)c1,7%,-10%[46.1 µM],0%[46.1 µM],-28%,-15%
CCCCC(CC)CNC(=O)c1ccc2c(=O)n(CCOC)c(=O)[nH]c2c1 (configuration not stated),?,?,2.8µM*,12%,1%
C=CCSC(=C(C#N)C#N)c1cc2c([nH]1)CCCC2,11µM*,11µM*,?,1%,nt
Cc1cc(C)c2cc(CN(CCN3CCCC3)C(=O)Nc3ccc(F)cc3)c(=O)[nH]c2c1,3%,?,4µM*,-22%,nt
CCCCN1C(=O)C(=Nc2cccc3cnccc23)c2ccccc21,?,nt,-26%[46.1 µM],-4%,-7%
Cc1cc(SCC(=O)N/N=C/c2ccc(O)cc2O)nc2ccccc12,-25%,?,?,?,1.1µM*
O=C(Nc1cccc(C(F)(F)F)c1)c1csc([C@@H]2O[C@H](CO)[C@H](O)[C@H](O)[C@H]2O)n1,-17%,nt,nt,19%,15%
CC(C)NC[C@@H](O)COc1cccc2ccccc12,-11%,nt,18µM*,-14%,-6%
O=C(Nc1ccc(-c2cn3c(n2)SCC3)cc1)c1ccc2ccccc2n1,25µM*,?,?,-16%,-11%
COc1ccc(CCNc2oc(Cc3ccccc3)nc2C#N)cc1OC,14µM*,-15%,?,-33%,-12%
Cc1nc(N2CCOCC2)c2cc(-c3ccccc3)sc2n1,-25%,?,?,-22%,-9%[1.46 µM]
CCN(c1ccccc1)S(=O)(=O)c1cc(C(=O)Nc2ccc(F)c(F)c2)ccc1F,11µM*,14µM*,?,?,?
CCN(c1ccccc1)S(=O)(=O)c1cc(NC(=O)Nc2ccccc2C#N)ccc1Cl,?,-2%,16%,-29%,?
O=C1NC(=O)N(Cc2ccccc2Cl)C(=O)/C1=C/c1cccs1,22µM*,nt,nt,?,-15%
OCC1OC(n2cnc3c(NO)ncnc32)C(O)C1O (configuration not stated),nt,nt,nt,7%,39%
O=C(N/N=C/c1ccc[nH]1)c1ccccc1OCc1ccc(F)cc1,-22%,27%[46.1 µM],11%[46.1 µM],10%,-17%
